Compound activity deposited in PubChem by National Center for Advancing Translational Sciences (NCATS).
A selection: hits, their analogues and other compounds. The true share with any hit is near 2.4%.
D2 PAM-1 = positive allosteric modulators of human D2 dopamine receptor; P14416; DiscoveRx D2 beta-arrestin cells, luminescence, 90 min; 100% = 57 uM dopamine signal; potentiation, % (test concentration not listed); 360,000 tested, 0.23% active; in the data active means potentiation above about 50%
Target sequence (P14416 whole entry, looked up): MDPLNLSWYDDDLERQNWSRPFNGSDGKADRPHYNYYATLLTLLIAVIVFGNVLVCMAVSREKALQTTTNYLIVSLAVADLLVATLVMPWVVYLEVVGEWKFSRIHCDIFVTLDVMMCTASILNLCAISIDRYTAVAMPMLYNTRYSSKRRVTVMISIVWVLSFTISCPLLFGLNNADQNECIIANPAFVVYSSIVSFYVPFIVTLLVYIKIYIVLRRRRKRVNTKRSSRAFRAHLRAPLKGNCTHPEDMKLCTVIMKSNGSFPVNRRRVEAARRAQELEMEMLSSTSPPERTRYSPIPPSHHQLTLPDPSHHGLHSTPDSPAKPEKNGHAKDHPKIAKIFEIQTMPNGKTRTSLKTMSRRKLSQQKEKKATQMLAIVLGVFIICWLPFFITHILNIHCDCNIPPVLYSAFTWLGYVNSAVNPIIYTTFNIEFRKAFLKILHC
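PathHunter D2 cells, attached overnight at 37 deg C, received compound in DMSO plus dopamine at EC20 (50 nM final) for 90 min at 37 deg C. Beta-arrestin recruitment was read as luminescence after 1 h with detection reagent at ambient temperature.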
D2 antag = antagonists of human D2 dopamine receptor | HEK293 TREx D2 cells, calcium flux, dopamine EC80 | 340,000 tested, 2% active | P14416 | inhibition, % at 10 µM; in the data active means inhibition above about 30%; inactive means below that, where a call was filed; further: 0% is about no effect
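Inhibition of EC80 dopamine-driven calcium flux, recorded kinetically, defines activity here; cells are a tetracycline-induced HEK293 T-REx line expressing force-coupled D2.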
D2 ag-1 = D2 dopamine receptor (human) agonism. activation, % at 2 µM. HEK293 T-REx D2 cells, calcium flux agonist mode. 340,000 tested, 0.53% active. P14416;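 active means activation over 3 SD above normal in the single-dose calcium agonist read, cut at about 30% in these data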; further: 0% is about no effect
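Tetracycline-induced HEK293 T-REx cells with force-coupled D2 receptor, plated overnight at 30 C, loaded with no-wash calcium dye. After a 10 s baseline, compound was pin-added and calcium flux read kinetically for 180 s; calcium rises flagged agonists.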
D2 PAM-2 = positive allosteric modulators of human D2 dopamine receptor | P14416 | HEK293 T-REx D2, calcium flux, EC20 dopamine potentiation | potentiation, % at 10 µM | 340,000 tested, 0.34% active | AID 485347;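 active means potentiation over 3 SD above the plate norm, cut at about 30% in these data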; further: 0% is about no effect
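Cells plated with tetracycline inducer and held overnight at 30 C; calcium dye loaded 30–90 min at room temperature; baseline taken, compound added and read 180 s; EC20 dopamine then added and read 180 s.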
D2 ag-2 = agonists of human D2 dopamine receptor (beta-arrestin); DiscoveRx PathHunter D2 beta-arrestin, luminescence, 90 min; 100% = 57 uM dopamine signal; activation, % (test concentration not listed); AID 624465; 360,000 tested, 0.084% active; P14416; in the data active means activation above about 40%
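DiscoveRx PathHunter D2 beta-arrestin cells (2,100/well) attached overnight, then compound-stimulated 90 min at 37 C in HBSS/10 mM HEPES/0.1% Tween-20 buffer; beta-galactosidase complementation read by luminescence after 1 h at ambient temperature. Dopamine 57 uM final (EC100) as control.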
An asterisk follows results filed as active; ? = inconclusive; nt = no result shown.

SMILES | D2 PAM-1 | D2 antag | D2 ag-1 | D2 PAM-2 | D2 ag-2
Cc1cccc(Cn2cccc(C(=O)Nc3cc(C)on3)c2=O)c1 | nt | nt | -1 | -1 | nt
CC(=O)O[C@@]12CO[C@@H]1C[C@H](OC1OCC(O)C(O)C1O)[C@@]1(C)C(=O)[C@H](O)C3=C(C)[C@@H](OC(=O)[C@H](O)[C@@H](NC(=O)c4ccccc4)c4ccccc4)C[C@@](O)([C@@H](OC(=O)c4ccccc4)C12)C3(C)C (stereo partly drawn) | 5 | 38* | 0 | 7 | 8
CCN(CC)P(=O)(c1n(CC)cc[n+]1CC)N(CC)CC | -1 | -17 | 0 | 31* | -4
O=C1C=C(N2CC2)c2ccccc2C1=O | 4 | nt | nt | nt | 51*
COc1ccccc1N1CCN(Cc2cc(C)c(C)cc2O)CC1 | -19 | nt | nt | nt | -5
COC(=O)C1=C(c2ccccc2OCc2ccccc2)C[C@@H]2CC[C@H]1N2C(=O)NC1CCN(Cc2ccccc2)CC1 | -24 | 59* | 0 | -21 | 5
COc1ccc(CN2CCCC(C(=O)c3sccc3C)C2)cc1O (stereo not drawn) | -8 | 41* | 0 | -17 | 5
CCOC(=O)C1(CCc2ccccc2)CCN(Cc2cccc3cnccc23)CC1 | -10 | -19 | 2 | -7 | 0
OC1(c2ccc(F)cc2)CCNC1 (stereo not drawn) | -8 | 86* | 0 | -7 | -4
CN1CCc2c([nH]c3ccccc23)C1 | -105 | 51* | 0 | -25 | -4
Cc1cc(OCC(=O)N2CCN(CCc3ccccn3)CC2)cc(C)c1Cl | nt | nt | -2 | nt | nt
CN1CC[C@@]23CCCC[C@@H]2[C@@H]1Cc1ccc(O)cc13 | 2 | nt | nt | nt | -5
COc1cccc(CN2CC=C(c3ccc(F)cc3)CC2)c1 | -12 | 72* | 3 | -23 | 1
Cc1ccccc1Cn1cccc(C(=O)Nc2nc3ccccc3s2)c1=O | nt | nt | 1 | nt | nt
CN1CCN(c2ccc([N+](=O)[O-])c(N)c2)CC1 | -19 | -1 | 0 | -10 | -5
CN1CCc2cc(O)cc3c2[C@H]1Cc1ccc(O)c(O)c1-3 | 101* | nt | nt | nt | 106*
CC/C(=N\Nc1cccc2ccccc12)c1c(O)[nH]c(=O)[nH]c1=O | 55* | -6 | 1 | 8 | ?
Cc1ccc(-n2c(O)c(C=N)c(=O)n(-c3ccc(C)cc3)c2=O)cc1 | -8 | -4 | 1 | -1 | 1
CC1(C)CSC(Nc2ccc(F)c(Cl)c2)=N1 | 13 | 12 | 0 | 32* | -1
CCCCCCCCCOc1ccc2[nH]cc(CCN)c2c1 | nt | 13 | 2 | -18 | nt
Cc1cccc(NC2=NCCCS2)c1C | -6 | 38* | 0 | -10 | 2
C#CC1(O)CCC2C3CCC4=C/C(=N/OCC(=O)NCC(=O)NC(C(=O)O)C(C)C)CC[C@]4(C)C3CC[C@@]21C (stereo partly drawn) | -5 | 60* | 1 | -9 | 1
Cc1cc(C)c(NC2=NCCCS2)c(C)c1 | -22 | -21 | 0 | 50* | 1
Cc1ccc(C(C)C)c(OCC(=O)N2CCN(CCc3ccncc3)CC2)c1 | nt | nt | 0 | 4 | nt
CCCOc1ccc(C2SCC(=O)Nc3c2c(C)nn3-c2cccc(C)c2)cc1OC (stereo not drawn) | nt | nt | -1 | -8 | nt
SMILES | D2 PAM-1 | D2 antag | D2 ag-1 | D2 PAM-2 | D2 ag-2
COc1ccccc1N=Cc1c(O)n(C)c(=O)n(C)c1=O | -15 | 35* | 0 | 0 | -3
Fc1cccc(CNCCc2c[nH]c3ccccc23)c1 | -59 | 3 | 13 | -17 | -1
COc1ccccc1N1CCN(Cc2ccccc2F)CC1 | 5 | 81* | 6 | -27 | -1
CCNC(=O)NC(=O)C(C)OC(=O)c1c(C)nn(Cc2ccccc2)c1Cl (stereo not drawn) | -3 | 40* | -1 | 1 | 1
Cc1nnc(NC(=O)c2cccn(Cc3ccc(Cl)cc3)c2=O)s1 | nt | nt | 1 | -4 | nt
CN1C(=O)CN=C(c2ccc(Cl)cc2)c2cc(Cl)ccc21 | 0 | 34* | -1 | 7 | -2
O=S1(=O)N(Cc2ccccc2)CCCN1Cc1ccc(F)cc1Cl | nt | nt | 0 | -4 | nt
CC(C)[C@H]1C(=O)N2CCC[C@H]2[C@]2(O)O[C@](NC(=O)[C@@H]3C=C4c5cccc6[nH]cc(c56)C[C@H]4N(C)C3)(C(C)C)C(=O)N12 | 66* | 88* | 84* | -31 | 80*
Cc1ccccc1CN1C(=O)C(C)N=C(c2ccccc2)c2ccccc21 (stereo not drawn) | nt | nt | 1 | 1 | nt
Clc1cccc(N2CCNCC2)c1Cl | -4 | 35* | 2 | -26 | -1
Cc1cc(C)cc(N2C(=O)NC(=O)/C(=C\c3cccn3-c3ccc(Cl)cc3)C2=O)c1 | -7 | 38* | 0 | 9 | 1
CN1CC(C(=O)c2ccc(F)cc2)C(c2c(F)cccc2Cl)C1 (stereo not drawn) | -24 | 5 | 0 | -12 | -3
N#CC1=C(N)Oc2c(c(=O)oc3ccccc23)C1c1ccncc1 (stereo not drawn) | -7 | -11 | 0 | -8 | 0
COc1ccccc1-c1nn2c(=O)cc(CN3CCN(C(=O)COc4ccccc4Cl)CC3)nc2s1 | nt | nt | 0 | -10 | nt
CCc1ccc(-n2nc(C)c3c2NC(=O)CSC3c2ccc(C(=O)OC)cc2)cc1 (stereo not drawn) | nt | nt | -1 | -2 | nt
O=[N+]([O-])c1cccc(CN2CCN(Cc3ccc(Br)cc3)CC2)c1 | -4 | 90* | 2 | -23 | -2
Cc1ccc(-n2c(/C=C/c3cc(Br)cs3)nc3ccccc3c2=O)cc1 | nt | nt | 1 | 5 | nt
CSc1ncc(C(=O)Nc2ccc(Cl)cc2C(=O)c2ccccc2)c(C)n1 | nt | nt | -1 | -1 | nt
COc1ccccc1CN1CCCC(C(=O)c2ccccc2OC)C1 (stereo not drawn) | -25 | -7 | 0 | -16 | 2
COc1cccc(-n2c(/C=C/c3ccccc3O)nc3ccccc3c2=O)c1 | nt | nt | -1 | nt | nt
CC(C)OCC(O)CN1CC2C[C@@H](C1)Cn1c2cccc1=O (stereo partly drawn) | 4 | 42* | 23 | -14 | 7
COc1ccc(C2CC(=O)Oc3c2c(=O)oc2ccccc32)c(OC)c1OC (stereo not drawn) | nt | nt | -2 | 9 | nt
OC(CNCCc1c[nH]c2ccccc12)C(F)(F)F (stereo not drawn) | 3 | 12 | 0 | -4 | 5
O=C(Nc1ccc2c(c1)OCCO2)c1cccn(Cc2cccc(F)c2)c1=O | nt | nt | 0 | 16 | nt
CCOC(=O)C1CCCN(c2ccc([N+](=O)[O-])c3nonc23)C1 (stereo not drawn) | -15 | 52* | 135* | -8 | 4
O=C(C[N+]12CCC(CC1)C(OC(=O)c1ccccc1)C2)c1ccc([N+](=O)[O-])cc1 (stereo not drawn) | -2 | 33* | -1 | 4 | 0
CN1CCc2cccc(Cl)c2CC1 | -32 | 53* | 1 | -18 | -1
CCCC(CCC)C(=O)OC[N+](C)(C)CCOC(=O)C(O)(c1ccccc1)C1CCCC1 (stereo not drawn) | -11 | 39* | -1 | -4 | -5
Cc1ccc(C)c(-n2c(C)nc3ccccc3c2=O)c1 | -15 | 0 | 0 | -19 | -3
Cc1ccc(C2CC3CCC(C2)N3Cc2ccccc2F)cc1 (stereo not drawn) | -14 | 68* | -1 | -30 | 1
